In the library only some 5.4% were active in any assay of this set; here they are far more common.
CSC inhib: cancer stem cell viability inhibitors, primary screen, luminescence | cancer stem cell-like cells viability | inhibition, % at 7.5 µM | 300,000 compounds, 1.1% hits; in the data active = inhibition above about 75%; tested in HMLE shEcad cells
SKKanGAS inh: S. pyogenes SKKanGAS growth inhibitors in kanamycin, primary screen, streptokinase expression inhibitor project, SKKanGAS strain, BacTiter-Glo luminescence | 6 h | inhibition, % at 7.5 µM | 300,000 compounds, 1.3% hits;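 active = mean replicate score, as percent of positive control median, at least 50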;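 note: strain carries kanamycin resistance gene driven by streptokinase promoter and grows in 40 µg/ml kanamycin; loss of luminescence reflects streptokinase promoter inhibition or plain growth inhibition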
Calb FLC: C. albicans growth inhibition with fluconazole, primary screen, CaCi-2 strain, Alamar Blue fluorescence; 300,000 compounds, 0.57% hits; C. albicans CaCi-2 (fluconazole-resistant clinical isolate) + fluconazole, 48 h; AID 1979, 2009; growth inhibition, % (concentration not given with the values);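 active = growth inhibition above about 58% in most replicates, limit read from the data, passing the limit was not always enough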;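 note: all wells also contain fluconazole at 8 µg/ml as a sub-toxic cotreatment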
Mdm2 MdmX PPI: inhibitors of human Mdm2-MdmX association, primary screen, cell-based, luminescence, split luciferase, SaOS-2, uHTS. SaOS-2 split-luciferase Mdm2/MdmX complementation. inhibition, % at 8 µM. Protein Mdm4 (Homo sapiens) + E3 ubiquitin-protein ligase Mdm2 (Homo sapiens), …. 330,000 compounds, 3% hits;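 active = inhibition of at least 50% at 8 µM in the primary screen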
Beta apoptosis: inhibitors of cytokine-induced beta cell apoptosis, primary screen, luminescence. 300,000 compounds, 0.8% hits. protection from apoptosis, % (no concentration beside the values). INS-1E cytokine-induced death, ATP luminescence, 48 h; percent of positive-control rescue, neutral wells zero;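 active = Every replicate reaches about 75%, or at least half do and their mean reaches it too, limit read from the data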;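 note: higher means more ATP so stronger rescue from cytokine killing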
MPTP inh: mitochondrial permeability transition pore inhibitors, primary screen, biochemical, isolated mouse mitochondria, absorbance | inhibition, % at 10 µM | 360,000 compounds, 1.4% hits | Ca2+ swelling absorbance, 30 min | AID 602449, 2012;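 active = inhibition of 50% or more, scaled per plate between neutral and stimulator controls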
MPTP counter: fluorescence retest of MPTP screen hits in isolated mitochondria, single concentration; membrane potential, Rhodamine 123 fluorescence; inhibition, % at 10 µM; shares compounds with MPTP inh; 5,000 compounds, 78% hits; in the data active = inhibition above about 22%
MPTP counter DR: fluorescent counter-screen in isolated mitochondria, dose response, counter-screen for MPTP inhibitor project, biochemical, fluorescence, uHTS hits; shares compounds with MPTP inh; isolated mitochondria counterscreen, fluorescence read-out; IC50, µM; 780 compounds, 49% hits; AID 651564, 2012; in the data active = IC50 below about 80 µM
Hits are given with their value.

Results for CC(C)NC(=O)c1ccc2c(c1)nnn2C ?
CSC inhib: inactive; SKKanGAS inh: inactive; Calb FLC: inactive; Mdm2 MdmX PPI: inactive; Beta apoptosis: inactive; MPTP inh: inactive

How did COc1ccc(CN(CCC(C)C)S(=O)(=O)c2ccccc2Br)cc1 do in these assays?
Mdm2 MdmX PPI: inactive; MPTP inh: inactive

Results for CCOc1ccccc1C(=O)Nc1cc(Cl)ccc1O ?
SKKanGAS inh: 54; Calb FLC: inactive; Mdm2 MdmX PPI: inactive; Beta apoptosis: inactive; MPTP inh: 92; MPTP counter: 76

Results for N/C(=N\OC(=O)c1ccc(=O)n(Cc2ccccc2)c1)c1ccccn1 ?
CSC inhib: inactive; SKKanGAS inh: inactive; Calb FLC: inactive; Mdm2 MdmX PPI: inactive; Beta apoptosis: inactive; MPTP inh: inactive

Results for O=S(=O)(NC(=S)c1ccccc1)c1ccccc1 ?
CSC inhib: inactive; SKKanGAS inh: inactive; Calb FLC: inactive; Mdm2 MdmX PPI: inactive; MPTP inh: inactive

What do the screens show for `Fc1ccc(CNC(=S)Nc2ccc(OC(F)F)cc2)cc1`?
CSC inhib: inactive; SKKanGAS inh: inactive; Calb FLC: inactive; Mdm2 MdmX PPI: inactive; Beta apoptosis: inactive; MPTP inh: 76; MPTP counter: 96

What do the screens show for `CC/C=C\[C@H](O)[C@H](O)C1=C(C)C(=O)[C@]2(O1)C(=O)N[C@@](OC)(C(=O)c1ccccc1)C2O` (some centres not stated)?
CSC inhib: inactive; SKKanGAS inh: inactive; Calb FLC: inactive; Mdm2 MdmX PPI: inactive; Beta apoptosis: inactive; MPTP inh: inactive

How did CCOC(=O)C1(CCOc2ccccc2)CCN(Cc2cccc(OC)c2OC)CC1 do in these assays?
CSC inhib: inactive; SKKanGAS inh: inactive; Calb FLC: inactive; Mdm2 MdmX PPI: inactive; MPTP inh: 75; MPTP counter: 33

How did COC(=O)c1cccc(C#CC(NP(=O)(c2ccccc2)c2ccccc2)c2ccccc2)c1 (configuration not stated) do in these assays?
CSC inhib: inactive; SKKanGAS inh: inactive; Calb FLC: inactive; Mdm2 MdmX PPI: inactive; Beta apoptosis: inactive; MPTP inh: inactive

How did O=C(CSC1=NCCS1)Nc1ccnc2ccccc12 do in these assays?
CSC inhib: inactive; SKKanGAS inh: inactive; Calb FLC: inactive; Mdm2 MdmX PPI: inactive; Beta apoptosis: 104; MPTP inh: 68; MPTP counter: 74

What do the screens show for `COc1ccc(NC(=O)c2c3c(nc4ccccc24)CCC3)cc1S(=O)(=O)N1CCOCC1`?
CSC inhib: inactive; SKKanGAS inh: inactive; Calb FLC: inactive; Mdm2 MdmX PPI: inactive; Beta apoptosis: inactive; MPTP inh: inactive

Results for Cc1ccc(N=Cc2cc(Cc3ccccc3Cl)cc([N+](=O)[O-])c2O)c(O)c1 ?
CSC inhib: inactive; SKKanGAS inh: inconclusive; Calb FLC: 109; Mdm2 MdmX PPI: inactive; Beta apoptosis: inactive; MPTP inh: 84; MPTP counter: 53

Results for COc1ccccc1NC(=O)c1c(Nc2ccccc2F)sc(C(=O)Nc2cccc(Cl)c2)c1N ?
CSC inhib: 83; SKKanGAS inh: inactive; Calb FLC: inactive; Mdm2 MdmX PPI: inactive; Beta apoptosis: inactive; MPTP inh: 78; MPTP counter: 46

Results for O=C(Nc1ccc(N2CCOCC2)cc1)Nc1ccc(Cl)c(Cl)c1 ?
CSC inhib: inactive; SKKanGAS inh: inactive; Calb FLC: inactive; Mdm2 MdmX PPI: inactive; Beta apoptosis: inactive; MPTP inh: 93; MPTP counter: 80

What do the screens show for `O=C(c1ccc(NC(=S)Nc2ccc(Cl)c(Cl)c2)cc1)N1CCCC1`?
CSC inhib: inactive; SKKanGAS inh: inactive; Calb FLC: inactive; Beta apoptosis: inactive; MPTP inh: 103; MPTP counter: 92

What do the screens show for `COc1ccc([N+](=O)[O-])cc1NC(=O)CSc1ccc2ccccc2c1`?
CSC inhib: inactive; SKKanGAS inh: inactive; Calb FLC: inactive; Mdm2 MdmX PPI: inactive; Beta apoptosis: inactive; MPTP inh: 62; MPTP counter: 31

How did COc1cccc(C(=O)O/N=C(\N)c2ccccn2)c1 do in these assays?
CSC inhib: inactive; SKKanGAS inh: inactive; Calb FLC: inactive; Mdm2 MdmX PPI: inactive; Beta apoptosis: inactive; MPTP inh: inactive

How did O=C(Nc1ccc(OC(F)F)cc1)c1ncc(Cl)c(Cl)c1Cl do in these assays?
CSC inhib: inactive; SKKanGAS inh: inactive; Calb FLC: inactive; Mdm2 MdmX PPI: inactive; Beta apoptosis: inactive; MPTP inh: inactive

Results for CNC(=S)Nc1ccc(C23CC4CC(CC(C4)C2)C3)cc1 ?
CSC inhib: inactive; SKKanGAS inh: inactive; Calb FLC: inactive; Mdm2 MdmX PPI: inactive; Beta apoptosis: inactive; MPTP inh: 52; MPTP counter: 66

How did CN1C[C@@H]2C(c3ccc(Cl)nc3)C3(c4ccc(C#N)cc4)CC2(C3)[C@H]1c1ccccc1 (some centres not stated) do in these assays?
CSC inhib: inactive; SKKanGAS inh: inactive; Calb FLC: inactive; Mdm2 MdmX PPI: inactive; Beta apoptosis: inactive; MPTP inh: inactive

What do the screens show for `Cc1cc2c(NC(=O)Nc3ccc(C(C)(C)C)cc3)cccc2nn1`?
CSC inhib: inactive; SKKanGAS inh: inactive; Calb FLC: inactive; Mdm2 MdmX PPI: inactive; Beta apoptosis: inactive; MPTP inh: 85; MPTP counter: 81

Results for COc1ccc(C(Nc2ccccn2)c2oc(CO)cc(=O)c2O)cc1 (configuration not stated) ?
CSC inhib: inactive; SKKanGAS inh: inactive; Calb FLC: inactive; Mdm2 MdmX PPI: inactive; Beta apoptosis: inactive; MPTP inh: 96; MPTP counter: inactive

Results for COc1ccc(-c2csc(N(CCCN(C)C)C(=O)c3ccc(C)cc3)n2)cc1 ?
CSC inhib: inactive; SKKanGAS inh: inactive; Calb FLC: inactive; Mdm2 MdmX PPI: inactive; Beta apoptosis: inactive; MPTP inh: inactive

What do the screens show for `CCC1CCCCN1S(=O)(=O)c1ccc(NC(=O)c2ccncc2)cc1` (configuration not stated)?
CSC inhib: inactive; SKKanGAS inh: inactive; Calb FLC: inactive; Mdm2 MdmX PPI: inactive; MPTP inh: 75; MPTP counter: 89

How did CCOC(=O)N1CCc2c(sc3nc(SC(C)C)n(N)c(=O)c23)C1 do in these assays?
CSC inhib: inactive; SKKanGAS inh: inactive; Calb FLC: inactive; Mdm2 MdmX PPI: inactive; Beta apoptosis: inactive; MPTP inh: 62; MPTP counter: 25

Results for CC(C)(C)c1cc(C(=O)NNc2cc(C(F)(F)F)ccc2Cl)n(Cc2ccccc2)n1 ?
CSC inhib: 103; SKKanGAS inh: 99; Calb FLC: inactive; Mdm2 MdmX PPI: inactive; Beta apoptosis: inactive; MPTP inh: 75; MPTP counter: 78
